Measurements taken from paper PMC7862700, “An all-to-all approach to the identification of sequence-specific readers for epigenetic DNA modifications on cytosine”.

What was measured:
Test in all cases: DAPPL (digital affinity profiling via proximity ligation, sequencing); 10 mM Tris-HCl pH 7.5, 50 mM NaCl, 1 mM DTT, 4% glycerol, room temperature, 30 min; GST-TFs on glutathione beads, 16-mer random dsDNA library, 0.1% formaldehyde crosslink after washing; high values mean tight binding
[1] = molecular target: T1, FEV (Homo sapiens, UniProt Q99581 1-238); details: protein: recombinant; tags: N-terminal GST; dsDNA, one strand shown
T1 sequence: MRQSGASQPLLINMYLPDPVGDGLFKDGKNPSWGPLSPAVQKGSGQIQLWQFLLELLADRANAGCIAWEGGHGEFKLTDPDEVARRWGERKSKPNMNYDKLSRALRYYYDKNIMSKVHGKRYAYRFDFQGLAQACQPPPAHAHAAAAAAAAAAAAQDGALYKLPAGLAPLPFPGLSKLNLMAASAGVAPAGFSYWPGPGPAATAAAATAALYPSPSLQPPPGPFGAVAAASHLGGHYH
Procedure, shortened: (§1)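 Pools of DNA-barcoded human transcription factors, expressed in yeast as GST fusions on glutathione beads and combined with a tag-only sample, were incubated with 200 nmole of a 16-mer random double-stranded DNA library. Incubation took 30 min at room temperature in Tris/NaCl/DTT/glycerol buffer and was followed by washing, 0.1% formaldehyde crosslinking, proximity ligation (BsaI/T4 ligase, 1 h, 37 °C), PCR amplification and sequencing on an Illumina NextSeq500. Binding signal is the ratio of a hexamer's read frequency for a factor to its frequency for the tag-only sample.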

[2] = molecular target: ETV5 (Homo sapiens, UniProt P41161 1-510); details: protein: recombinant; tags: N-terminal GST; dsDNA, one strand shown
Sequence of ETV5 (P41161 whole entry): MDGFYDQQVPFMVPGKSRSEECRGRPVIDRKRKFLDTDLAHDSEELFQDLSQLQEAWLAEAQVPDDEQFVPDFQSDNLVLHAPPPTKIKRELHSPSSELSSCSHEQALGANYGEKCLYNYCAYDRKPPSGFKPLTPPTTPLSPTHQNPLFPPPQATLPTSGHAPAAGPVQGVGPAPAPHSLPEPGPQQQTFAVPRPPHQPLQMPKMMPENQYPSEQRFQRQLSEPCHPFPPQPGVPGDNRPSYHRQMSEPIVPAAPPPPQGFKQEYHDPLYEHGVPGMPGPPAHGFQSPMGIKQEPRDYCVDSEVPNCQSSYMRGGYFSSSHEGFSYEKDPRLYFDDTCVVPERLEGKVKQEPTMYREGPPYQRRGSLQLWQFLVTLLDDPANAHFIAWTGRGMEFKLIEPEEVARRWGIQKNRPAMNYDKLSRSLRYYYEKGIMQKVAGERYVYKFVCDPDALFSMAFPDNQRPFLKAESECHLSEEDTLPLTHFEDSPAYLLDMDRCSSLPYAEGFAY
Procedure, shortened: as §1

[3] = molecular target: HSF1 (Homo sapiens, UniProt Q00613 1-529); details: protein: recombinant; tags: N-terminal GST; chain copies: 3; dsDNA, one strand shown
Sequence of HSF1 (Q00613 whole entry): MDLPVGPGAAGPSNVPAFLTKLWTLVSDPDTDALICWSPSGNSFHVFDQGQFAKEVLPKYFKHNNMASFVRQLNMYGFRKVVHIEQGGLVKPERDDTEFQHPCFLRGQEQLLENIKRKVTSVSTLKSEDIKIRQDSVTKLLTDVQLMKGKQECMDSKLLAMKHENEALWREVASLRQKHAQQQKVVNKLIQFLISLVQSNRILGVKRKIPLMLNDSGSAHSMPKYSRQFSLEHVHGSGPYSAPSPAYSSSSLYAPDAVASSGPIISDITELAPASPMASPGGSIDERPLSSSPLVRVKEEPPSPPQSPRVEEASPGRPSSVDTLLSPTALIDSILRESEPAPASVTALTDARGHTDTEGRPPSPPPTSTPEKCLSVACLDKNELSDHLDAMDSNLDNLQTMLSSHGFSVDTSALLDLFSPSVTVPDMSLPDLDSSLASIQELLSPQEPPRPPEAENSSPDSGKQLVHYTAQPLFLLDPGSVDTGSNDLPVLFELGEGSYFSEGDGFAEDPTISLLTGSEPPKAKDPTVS
Procedure, shortened: as §1

[4] = molecular target: T2, SPIC (Homo sapiens, UniProt Q8N5J4 1-248); details: protein: recombinant; tags: N-terminal GST; dsDNA, one strand shown
T2 sequence: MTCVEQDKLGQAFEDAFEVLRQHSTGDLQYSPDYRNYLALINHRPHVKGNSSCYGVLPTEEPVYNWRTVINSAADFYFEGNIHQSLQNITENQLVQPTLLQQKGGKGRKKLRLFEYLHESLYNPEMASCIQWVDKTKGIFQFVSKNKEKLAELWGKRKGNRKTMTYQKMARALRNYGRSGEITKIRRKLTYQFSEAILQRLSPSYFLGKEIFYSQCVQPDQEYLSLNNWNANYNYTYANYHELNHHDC
Procedure, shortened: as §1

[5] = molecular target: ELF4 (Homo sapiens, UniProt Q99607 1-663); details: protein: recombinant; tags: N-terminal GST; dsDNA, one strand shown
Sequence of ELF4 (Q99607 whole entry): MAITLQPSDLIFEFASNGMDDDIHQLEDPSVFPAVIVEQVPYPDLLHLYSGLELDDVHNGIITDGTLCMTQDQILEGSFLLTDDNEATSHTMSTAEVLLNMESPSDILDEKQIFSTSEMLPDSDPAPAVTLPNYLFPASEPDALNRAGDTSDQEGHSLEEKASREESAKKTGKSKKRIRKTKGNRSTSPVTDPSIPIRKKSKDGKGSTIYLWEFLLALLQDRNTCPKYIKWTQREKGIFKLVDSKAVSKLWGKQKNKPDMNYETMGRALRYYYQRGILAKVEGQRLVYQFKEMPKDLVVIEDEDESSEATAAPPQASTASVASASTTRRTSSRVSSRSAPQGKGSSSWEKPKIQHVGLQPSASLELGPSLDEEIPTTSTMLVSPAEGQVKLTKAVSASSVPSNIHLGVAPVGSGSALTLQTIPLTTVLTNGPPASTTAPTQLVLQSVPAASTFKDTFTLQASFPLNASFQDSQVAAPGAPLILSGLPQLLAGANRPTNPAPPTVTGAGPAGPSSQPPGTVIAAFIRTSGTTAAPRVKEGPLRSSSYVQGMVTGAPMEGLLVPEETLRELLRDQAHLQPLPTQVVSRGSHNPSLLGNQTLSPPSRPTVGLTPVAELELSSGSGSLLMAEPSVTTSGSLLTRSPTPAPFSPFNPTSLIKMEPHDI
Procedure, shortened: as §1

[6] = molecular target: T3, ELK4 (Homo sapiens, UniProt P28324-2 1-405); details: protein: recombinant; tags: N-terminal GST; dsDNA, one strand shown
T3 sequence: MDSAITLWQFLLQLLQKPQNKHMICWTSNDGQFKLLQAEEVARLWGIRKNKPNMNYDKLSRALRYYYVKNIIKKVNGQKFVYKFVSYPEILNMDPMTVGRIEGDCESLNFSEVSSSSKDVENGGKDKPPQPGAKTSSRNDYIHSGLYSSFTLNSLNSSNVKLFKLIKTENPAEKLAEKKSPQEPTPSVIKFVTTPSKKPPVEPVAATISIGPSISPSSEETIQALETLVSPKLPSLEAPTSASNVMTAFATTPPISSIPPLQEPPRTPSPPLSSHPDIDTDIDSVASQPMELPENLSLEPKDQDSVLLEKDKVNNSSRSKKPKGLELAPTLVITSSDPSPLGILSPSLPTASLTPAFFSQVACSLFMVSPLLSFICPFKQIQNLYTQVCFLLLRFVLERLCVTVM
Procedure, shortened: as §1

[7] = molecular target: T4, ETV2 (Homo sapiens, UniProt O00321 1-342); details: protein: recombinant; tags: N-terminal GST; dsDNA, one strand shown
T4 sequence: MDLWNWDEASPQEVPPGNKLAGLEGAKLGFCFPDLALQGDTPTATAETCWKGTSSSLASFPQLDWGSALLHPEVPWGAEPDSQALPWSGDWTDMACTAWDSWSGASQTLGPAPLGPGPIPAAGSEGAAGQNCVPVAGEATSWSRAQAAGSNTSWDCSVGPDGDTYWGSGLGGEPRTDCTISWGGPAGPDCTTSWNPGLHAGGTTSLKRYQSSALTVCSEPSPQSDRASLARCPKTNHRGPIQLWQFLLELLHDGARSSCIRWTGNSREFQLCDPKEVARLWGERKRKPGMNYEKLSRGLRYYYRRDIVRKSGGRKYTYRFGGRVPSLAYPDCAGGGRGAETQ
Procedure, shortened: as §1

[8] = molecular target: T5, ELF3 (Homo sapiens, UniProt P78545 1-371); details: protein: recombinant; tags: N-terminal GST; dsDNA, one strand shown
T5 sequence: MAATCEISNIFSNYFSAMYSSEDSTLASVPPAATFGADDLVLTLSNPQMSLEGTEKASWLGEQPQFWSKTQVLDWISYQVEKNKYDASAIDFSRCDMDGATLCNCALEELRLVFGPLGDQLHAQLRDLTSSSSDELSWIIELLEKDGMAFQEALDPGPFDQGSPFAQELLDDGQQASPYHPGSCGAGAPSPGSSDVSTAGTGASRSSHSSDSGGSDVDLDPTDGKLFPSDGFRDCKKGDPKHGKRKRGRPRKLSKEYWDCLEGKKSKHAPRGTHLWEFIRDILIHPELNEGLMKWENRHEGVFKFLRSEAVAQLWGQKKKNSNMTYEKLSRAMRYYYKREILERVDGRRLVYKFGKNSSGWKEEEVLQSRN
Procedure, shortened: as §1

[9] = molecular target: CRX (Homo sapiens, UniProt O43186 1-299); details: protein: recombinant; tags: N-terminal GST; dsDNA, one strand shown
Sequence of CRX (O43186 whole entry): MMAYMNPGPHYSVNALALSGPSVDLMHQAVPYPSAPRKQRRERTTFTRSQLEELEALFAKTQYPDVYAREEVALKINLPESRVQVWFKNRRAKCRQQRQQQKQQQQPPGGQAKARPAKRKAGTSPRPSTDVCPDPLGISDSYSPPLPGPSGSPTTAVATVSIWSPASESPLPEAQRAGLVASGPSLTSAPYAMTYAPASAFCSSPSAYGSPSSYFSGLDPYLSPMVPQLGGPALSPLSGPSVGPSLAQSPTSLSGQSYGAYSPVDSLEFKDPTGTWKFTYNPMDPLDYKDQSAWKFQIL
Procedure, shortened: as §1

[10] = molecular target: ETV1 (Homo sapiens, UniProt P50549 1-477); details: protein: recombinant; tags: N-terminal GST; dsDNA, one strand shown
Sequence of ETV1 (P50549 whole entry): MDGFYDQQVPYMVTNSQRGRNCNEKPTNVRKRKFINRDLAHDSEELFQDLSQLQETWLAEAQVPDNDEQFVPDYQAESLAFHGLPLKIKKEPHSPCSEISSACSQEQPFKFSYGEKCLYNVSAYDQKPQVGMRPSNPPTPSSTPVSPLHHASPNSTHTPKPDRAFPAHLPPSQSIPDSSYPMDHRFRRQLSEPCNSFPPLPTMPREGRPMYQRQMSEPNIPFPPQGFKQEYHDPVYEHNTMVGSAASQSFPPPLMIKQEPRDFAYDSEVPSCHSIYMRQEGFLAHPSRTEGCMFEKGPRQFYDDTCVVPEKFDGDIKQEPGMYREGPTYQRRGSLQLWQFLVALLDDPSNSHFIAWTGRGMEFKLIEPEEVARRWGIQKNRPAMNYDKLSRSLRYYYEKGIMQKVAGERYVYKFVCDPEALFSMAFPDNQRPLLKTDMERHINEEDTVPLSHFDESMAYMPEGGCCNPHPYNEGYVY
Procedure, shortened: as §1

[11] = molecular target: T6, ERF (Homo sapiens, UniProt P50548 1-548); details: protein: recombinant; tags: N-terminal GST; dsDNA, one strand shown
T6 sequence: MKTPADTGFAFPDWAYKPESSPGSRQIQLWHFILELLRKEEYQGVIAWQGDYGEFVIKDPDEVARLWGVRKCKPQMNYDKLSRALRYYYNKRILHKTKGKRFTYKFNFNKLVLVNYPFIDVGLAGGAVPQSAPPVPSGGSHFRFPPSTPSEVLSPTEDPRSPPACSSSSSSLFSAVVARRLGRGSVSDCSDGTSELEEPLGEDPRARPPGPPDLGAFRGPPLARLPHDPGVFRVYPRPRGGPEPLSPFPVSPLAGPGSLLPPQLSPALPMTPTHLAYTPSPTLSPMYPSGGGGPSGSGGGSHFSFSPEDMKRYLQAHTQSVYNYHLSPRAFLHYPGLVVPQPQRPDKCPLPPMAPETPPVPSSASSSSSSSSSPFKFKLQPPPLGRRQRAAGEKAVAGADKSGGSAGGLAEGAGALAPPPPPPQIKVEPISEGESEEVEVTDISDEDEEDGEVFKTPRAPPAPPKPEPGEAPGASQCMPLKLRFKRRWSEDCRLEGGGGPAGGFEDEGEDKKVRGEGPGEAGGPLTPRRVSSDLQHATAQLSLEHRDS
Procedure, shortened: as §1

[12] = molecular target: T7, ETV3L (Homo sapiens, UniProt Q6ZN32 1-361); details: protein: recombinant; tags: N-terminal GST; dsDNA, one strand shown
T7 sequence: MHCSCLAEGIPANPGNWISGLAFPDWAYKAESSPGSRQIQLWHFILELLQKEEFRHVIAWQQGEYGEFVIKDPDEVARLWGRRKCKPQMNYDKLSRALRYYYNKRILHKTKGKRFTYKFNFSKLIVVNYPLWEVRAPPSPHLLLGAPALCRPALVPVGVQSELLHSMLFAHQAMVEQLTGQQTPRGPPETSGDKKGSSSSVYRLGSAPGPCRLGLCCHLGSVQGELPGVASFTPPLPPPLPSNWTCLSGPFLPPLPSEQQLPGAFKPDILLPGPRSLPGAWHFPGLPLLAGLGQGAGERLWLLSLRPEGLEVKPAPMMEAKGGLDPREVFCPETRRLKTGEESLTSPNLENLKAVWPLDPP
Procedure, shortened: as §1

[13] = molecular target: T8, ETS2 (Homo sapiens, UniProt P15036 1-469); details: protein: recombinant; tags: N-terminal GST; dsDNA, one strand shown
T8 sequence: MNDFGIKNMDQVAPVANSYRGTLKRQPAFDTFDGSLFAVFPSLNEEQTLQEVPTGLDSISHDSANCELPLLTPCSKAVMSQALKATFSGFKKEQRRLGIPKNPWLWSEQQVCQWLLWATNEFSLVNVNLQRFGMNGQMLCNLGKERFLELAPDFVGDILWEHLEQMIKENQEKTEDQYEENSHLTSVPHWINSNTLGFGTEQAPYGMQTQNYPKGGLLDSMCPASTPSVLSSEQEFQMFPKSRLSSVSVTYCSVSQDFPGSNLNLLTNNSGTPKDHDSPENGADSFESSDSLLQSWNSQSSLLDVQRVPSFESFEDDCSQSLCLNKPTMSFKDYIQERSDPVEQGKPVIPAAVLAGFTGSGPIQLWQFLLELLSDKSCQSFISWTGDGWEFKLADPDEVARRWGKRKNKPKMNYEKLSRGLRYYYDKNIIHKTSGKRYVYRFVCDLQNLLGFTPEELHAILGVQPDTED
Procedure, shortened: as §1

[14] = molecular target: T9, SPDEF (Homo sapiens, UniProt O95238 1-335); details: protein: recombinant; tags: N-terminal GST; dsDNA, one strand shown
T9 sequence: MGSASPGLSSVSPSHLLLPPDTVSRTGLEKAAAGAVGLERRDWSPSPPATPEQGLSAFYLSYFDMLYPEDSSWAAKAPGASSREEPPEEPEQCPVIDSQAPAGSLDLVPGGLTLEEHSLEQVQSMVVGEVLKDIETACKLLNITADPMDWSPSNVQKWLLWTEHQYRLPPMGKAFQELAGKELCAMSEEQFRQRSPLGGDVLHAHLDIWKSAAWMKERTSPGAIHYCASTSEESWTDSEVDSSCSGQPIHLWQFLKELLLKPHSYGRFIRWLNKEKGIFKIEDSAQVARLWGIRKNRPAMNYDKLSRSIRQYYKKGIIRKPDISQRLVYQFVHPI
Procedure, shortened: as §1

[15] = molecular target: T10, ETV7 (Homo sapiens, UniProt Q9Y603 1-341); details: protein: recombinant; tags: N-terminal GST; dsDNA, one strand shown
T10 sequence: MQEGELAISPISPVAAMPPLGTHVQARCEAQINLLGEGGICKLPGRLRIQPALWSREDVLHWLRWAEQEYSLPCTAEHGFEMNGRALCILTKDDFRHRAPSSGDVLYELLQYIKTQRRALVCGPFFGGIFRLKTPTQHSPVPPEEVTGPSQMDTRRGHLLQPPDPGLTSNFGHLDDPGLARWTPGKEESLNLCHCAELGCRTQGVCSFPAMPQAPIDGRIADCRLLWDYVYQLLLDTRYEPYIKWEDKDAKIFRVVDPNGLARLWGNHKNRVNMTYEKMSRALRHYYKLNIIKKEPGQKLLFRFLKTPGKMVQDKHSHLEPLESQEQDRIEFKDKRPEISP
Procedure, shortened: as §1

[16] = molecular target: T11, ELF5 (Homo sapiens, UniProt Q9UKW6-2 1-255); details: protein: recombinant; tags: N-terminal GST; dsDNA, one strand shown
T11 sequence: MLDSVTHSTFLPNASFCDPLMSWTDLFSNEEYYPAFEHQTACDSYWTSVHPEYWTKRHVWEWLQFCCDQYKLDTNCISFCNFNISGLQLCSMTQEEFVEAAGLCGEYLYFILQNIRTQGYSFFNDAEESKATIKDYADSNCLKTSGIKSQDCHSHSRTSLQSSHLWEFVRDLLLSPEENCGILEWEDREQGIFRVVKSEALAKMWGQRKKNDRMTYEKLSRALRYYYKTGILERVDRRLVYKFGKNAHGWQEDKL
Procedure, shortened: as §1

[17] = molecular target: T12, ETV3 (Homo sapiens, UniProt P41162-2 1-143); details: protein: recombinant; tags: N-terminal GST; dsDNA, one strand shown
T12 sequence: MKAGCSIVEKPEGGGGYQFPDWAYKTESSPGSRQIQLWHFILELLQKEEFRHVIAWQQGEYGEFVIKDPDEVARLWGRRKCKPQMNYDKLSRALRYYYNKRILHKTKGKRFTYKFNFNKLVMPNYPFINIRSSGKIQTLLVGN
Procedure, shortened: as §1

[18] = molecular target: ETV6 (Homo sapiens, UniProt P41212 1-452); details: protein: recombinant; tags: N-terminal GST; dsDNA, one strand shown
Sequence of ETV6 (P41212 whole entry): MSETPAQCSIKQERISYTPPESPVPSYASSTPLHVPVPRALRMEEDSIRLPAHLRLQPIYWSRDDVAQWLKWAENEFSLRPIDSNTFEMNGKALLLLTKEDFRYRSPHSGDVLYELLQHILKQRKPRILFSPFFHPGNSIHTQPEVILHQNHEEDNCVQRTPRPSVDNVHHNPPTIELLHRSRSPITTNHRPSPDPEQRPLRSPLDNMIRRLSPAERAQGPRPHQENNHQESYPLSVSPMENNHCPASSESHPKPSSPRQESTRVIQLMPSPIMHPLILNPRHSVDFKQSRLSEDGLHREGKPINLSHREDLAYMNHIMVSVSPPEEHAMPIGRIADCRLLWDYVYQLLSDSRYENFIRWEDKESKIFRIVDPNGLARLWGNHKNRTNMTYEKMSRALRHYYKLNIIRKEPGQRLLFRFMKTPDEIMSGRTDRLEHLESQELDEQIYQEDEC
Procedure, shortened: as §1

For ATCATC, the binding signal [1] was 1.11 fold enrichment (6-mer frequency, TF over GST control), the binding signal [2] was 1.1 fold enrichment (6-mer frequency, TF over GST control) and the binding signal [3] was 1.4 fold enrichment (6-mer frequency, TF over GST control). For the same sequence, the binding signal [4] was 1.24 fold enrichment (6-mer frequency, TF over GST control), the binding signal [5] was 1.17 fold enrichment (6-mer frequency, TF over GST control) and the binding signal [6] was 1.31 fold enrichment (6-mer frequency, TF over GST control). The binding signal [7] was 1.21 fold enrichment (6-mer frequency, TF over GST control), the binding signal [8] was 1.26 fold enrichment (6-mer frequency, TF over GST control) and the binding signal [9] was 1.56 fold enrichment (6-mer frequency, TF over GST control). For the same sequence, the binding signal [10] was 1.12 fold enrichment (6-mer frequency, TF over GST control), the binding signal [11] was 1.08 fold enrichment (6-mer frequency, TF over GST control) and the binding signal [12] was 1.23 fold enrichment (6-mer frequency, TF over GST control). The binding signal [13] was 1.25 fold enrichment (6-mer frequency, TF over GST control), the binding signal [14] was 1.16 fold enrichment (6-mer frequency, TF over GST control) and the binding signal [15] was 1 fold enrichment (6-mer frequency, TF over GST control). The binding signal [16] was 1.17 fold enrichment (6-mer frequency, TF over GST control), the binding signal [17] was 1.23 fold enrichment (6-mer frequency, TF over GST control) and the binding signal [18] was 1.1 fold enrichment (6-mer frequency, TF over GST control).
